# Experimental data published in the supplement of paper PMC7156485.
# Tested on: TDF
# Assay: H1.0 immunofluorescence intensity relative to DMSO (% of DMSO); higher = stronger H1.0 induction, active = 120 or more
# Details: concentration: 10 µM; 24 h
# Outline: (§1)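 H1.0 nuclear intensity or cell number is stated as percent of the plate control, based on the median of replicates, and HCC1569 values were smoothed for positional effects. These came from HCC1569 and TDF cells treated with compounds at 10 µM for 24 h at 37 °C in triplicate, then fixed in 3.7% formaldehyde and stained with a rabbit anti-H1.0 antibody, an AlexaFluor 647 secondary and DAPI.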
# 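Further: TDF is a line of transformed human dermal fibroblasts of mesenchymal origin.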
row,Structure (SMILES),H1.0 immunofluorescence intensity
1,CC(Cc1ccccc1)Nc1ncnc2c1ncn2C1OC(CO)C(O)C1O (stereo not drawn) [R(-)-N6-(2-Phenylisopropyl)adenosine],93.6 (inactive)
2,CC(C=CC=C(C)C=CC1=C(C)CCCC1(C)C)=CC=CC=C(C)C=CC=C(C)C=CC1=C(C)CCCC1(C)C,101 (inactive)
3,CCCCCC(O)C=CC1C(O)CC(=O)C1CCCCCCC(=O)O (stereo not given) [Prostaglandin E1],92.4 (inactive)
4,CCC1(c2ccccc2)NC(=O)N(C)C1=O (stereo not given) [Mephenytoin],98.5 (inactive)
5,CC(=O)OCC(CCn1cnc2cnc(N)nc21)COC(C)=O [Famciclovir],99.2 (inactive)
6,C[C@@H](Oc1cc(-c2cnn(C3CCNCC3)c2)cnc1N)c1c(Cl)ccc(F)c1Cl,161 (active)
7,Cc1nnc(SCC2=C(C(=O)[O-])N3C(=O)C(NC(=O)Cn4cnnn4)C3SC2)s1.[Na+] (stereo not given) [Cefazolin sodium],87.2 (inactive)
8,CN=C(NC#N)NCCSCc1nc[nH]c1C [Cimetidine],102 (inactive)
9,CC(C)CC(NC(=O)C(COC(C)(C)C)NC(=O)C(Cc1ccc(O)cc1)NC(=O)C(CO)NC(=O)C(Cc1c[nH]c2ccccc12)NC(=O)C(Cc1cnc[nH]1)NC(=O)C1CCC(=O)N1)C(=O)NC(CCCN=C(N)N)C(=O)N1CCCC1C(=O)NNC(N)=O (stereo not given) [Goserelin],94.5 (inactive)
10,CN(CCOc1ccc(CC(Nc2ccccc2C(=O)c2ccccc2)C(=O)O)cc1)c1ccccn1 (stereo not given),92.6 (inactive)
11,Br.CN1CCc2c(cc(O)c(O)c2Cl)C(c2cccc(Cl)c2)C1 (stereo not given),91.9 (inactive)
12,CC(C)(Oc1ccc(CCNC(=O)c2ccc(Cl)cc2)cc1)C(=O)O [Bezafibrate],97.9 (inactive)
13,CC(=O)N1CCN(c2ccc(OCC3COC(Cn4ccnc4)(c4ccc(Cl)cc4Cl)O3)cc2)CC1 (stereo not given) [Ketoconazole],101 (inactive)
14,Br.CN1CCc2cc(O)c(O)cc2C1Cc1ccc(O)c(O)c1.O.O.O (stereo not given),93.9 (inactive)
15,c1ccc(C2CN3CCSC3=N2)cc1 (stereo not given) [Levamisole],102 (inactive)
16,O=C(Nc1cccc2c(=O)cc(-c3nn[nH]n3)oc12)c1ccc(OCCCCc2ccccc2)cc1 [Pranlukast],101 (inactive)
17,CCCCCCC=CCCCCCCCC(=O)O [9(E)-Hexadecenoic acid],105 (inactive)
18,CC1COc2c(N3CCN(C)CC3)c(F)cc3c(=O)c(C(=O)O)cn1c23 (stereo not given) [Levofloxacin],98.5 (inactive)
19,O=C(O)c1cc(=O)c2ccccc2[nH]1 [Kynurenic acid],91.3 (inactive)
20,O=C1NC(=O)c2c1c1c3ccccc3[nH]c1n1cncc21 [Isogranulatimide],90 (inactive)

# Tested on: HCC1569
# Assay: H1.0 immunofluorescence intensity relative to DMSO (% of DMSO); higher = stronger H1.0 induction, active = 140 or more
# Details: concentration: 10 µM; 24 h
# Outline: as §1
row,Structure (SMILES),H1.0 immunofluorescence intensity
1,COC1C=COC2(C)Oc3c(C)c(O)c4c(O)c(cc([O-])c4c3C2=O)NC(=O)C(C)=CC=CC(C)C(O)C(C)C(O)C(C)C(OC(C)=O)C1C.[Na+] (stereo not given),97.5 (inactive)
2,FC(F)(F)c1cc(NC(=S)Nc2ccc(Br)cc2-c2nn[nH]n2)cc(C(F)(F)F)c1,120 (inactive)
3,COc1ccc(C=C2c3ccccc3C(=O)c3ccccc32)cc1O [10-(3-hydroxy-4-methoxybenzylidene)-9(10H)-anthracenone],207 (active)
4,O=C1NC(=O)C(c2cnc3ccccn23)=C1c1cn2c3c(cc(F)cc13)CN(C(=O)N1CCCCC1)CC2,176 (active)
5,N#CC(=C(N)Sc1ccc(N)cc1)c1ccccc1C(F)(F)F [MEK1/2 Inhibitor],110 (inactive)
6,COc1ccccc1N1CCN(CC(O)COc2cccc3ccccc23)CC1.Cl.Cl (stereo not given) [Naftopidil dihydrochloride],101 (inactive)
7,O=C(NCCCCCCNC(=O)ON=C1CCCCC1)ON=C1CCCCC1,97.1 (inactive)
8,O=C(O)c1cc2cc(F)ccc2[nH]1 [5-Fluoroindole-2-carboxylic acid],98.6 (inactive)
9,CC1=C(C)C(=O)C(CCCCC#CCCCC#CCO)=C(C)C1=O,103 (inactive)
10,Cn1c(=O)c2c(ncn2Cc2ccc(C(C)(C)C)cc2)n(C)c1=O,154 (active)
11,"CCCCCCCCCCCC=CCC=CCCCC(=O)O [5(Z), 8(Z)-Eicosadienoic acid]",99.3 (inactive)
12,CCOc1ccc2c(c1)C(C)=CC(C)(C)N2 [Ethoxyquin],98.9 (inactive)
13,CC(=O)C1CCC2C3CCC4=CC(=O)CCC4(C)C3CCC12C (stereo not given) [Progesterone],102 (inactive)
14,CC1(C)CCC2(C(=O)O)CCC3(C)C(=CCC4C5(C)CCC(O)C(C)(C)C5CCC43C)C2C1 (stereo not given) [Oleanolic acid],89.8 (inactive)
15,c1ccc2c(Cc3c[nH]c4ccccc34)c[nH]c2c1 [Diindolylmethane],91.6 (inactive)
16,"O=c1ccc2ccc(O)c(O)c2o1 [7,8-dihydroxy-2H-chromen-2-one]",91 (inactive)
17,S=C(NCc1ccc2c(c1)OCO2)N1CCN(c2ncnc3c2oc2ccccc23)CC1,132 (inactive)
18,CNC1C(OC2C(OC3C(O)C(O)C(N=C(N)N)C(O)C3N=C(N)N)OC(C)C2(O)C=O)OC(CO)C(O)C1O (stereo not given) [Streptomycin],89 (inactive)
19,CC1(C)CCCC(C)(C2CCC3(C)C2C(O)CC2C4(C)CCC(O)C(C)(C)C4CCC23C)O1 (stereo not given) [Panaxadiol],93.6 (inactive)
20,COc1cc2c(c(OC)c1OC)-c1c(cc(OC)c(OC)c1OC)C[C@](C)(O)[C@@H](C)C2,100 (inactive)

row,Structure (SMILES),H1.0 immunofluorescence intensity
1,CC(Cc1ccccc1)Nc1ncnc2c1ncn2C1OC(CO)C(O)C1O (stereo not drawn) [R(-)-N6-(2-Phenylisopropyl)adenosine],102 (inactive)
2,CC(C=CC=C(C)C=CC1=C(C)CCCC1(C)C)=CC=CC=C(C)C=CC=C(C)C=CC1=C(C)CCCC1(C)C,103 (inactive)
3,CCCCCC(O)C=CC1C(O)CC(=O)C1CCCCCCC(=O)O (stereo not given) [Prostaglandin E1],101 (inactive)
4,CCC1(c2ccccc2)NC(=O)N(C)C1=O (stereo not given) [Mephenytoin],104 (inactive)
5,CC(=O)OCC(CCn1cnc2cnc(N)nc21)COC(C)=O [Famciclovir],111 (inactive)
6,C[C@@H](Oc1cc(-c2cnn(C3CCNCC3)c2)cnc1N)c1c(Cl)ccc(F)c1Cl,136 (inactive)
7,Cc1nnc(SCC2=C(C(=O)[O-])N3C(=O)C(NC(=O)Cn4cnnn4)C3SC2)s1.[Na+] (stereo not given) [Cefazolin sodium],89.5 (inactive)
8,CN=C(NC#N)NCCSCc1nc[nH]c1C [Cimetidine],92.1 (inactive)
9,CC(C)CC(NC(=O)C(COC(C)(C)C)NC(=O)C(Cc1ccc(O)cc1)NC(=O)C(CO)NC(=O)C(Cc1c[nH]c2ccccc12)NC(=O)C(Cc1cnc[nH]1)NC(=O)C1CCC(=O)N1)C(=O)NC(CCCN=C(N)N)C(=O)N1CCCC1C(=O)NNC(N)=O (stereo not given) [Goserelin],103 (inactive)
10,CN(CCOc1ccc(CC(Nc2ccccc2C(=O)c2ccccc2)C(=O)O)cc1)c1ccccn1 (stereo not given),88.2 (inactive)
11,Br.CN1CCc2c(cc(O)c(O)c2Cl)C(c2cccc(Cl)c2)C1 (stereo not given),112 (inactive)
12,CC(C)(Oc1ccc(CCNC(=O)c2ccc(Cl)cc2)cc1)C(=O)O [Bezafibrate],105 (inactive)
13,CC(=O)N1CCN(c2ccc(OCC3COC(Cn4ccnc4)(c4ccc(Cl)cc4Cl)O3)cc2)CC1 (stereo not given) [Ketoconazole],118 (inactive)
14,Br.CN1CCc2cc(O)c(O)cc2C1Cc1ccc(O)c(O)c1.O.O.O (stereo not given),89.2 (inactive)
15,c1ccc(C2CN3CCSC3=N2)cc1 (stereo not given) [Levamisole],92.1 (inactive)
16,O=C(Nc1cccc2c(=O)cc(-c3nn[nH]n3)oc12)c1ccc(OCCCCc2ccccc2)cc1 [Pranlukast],109 (inactive)
17,CCCCCCC=CCCCCCCCC(=O)O [9(E)-Hexadecenoic acid],105 (inactive)
18,CC1COc2c(N3CCN(C)CC3)c(F)cc3c(=O)c(C(=O)O)cn1c23 (stereo not given) [Levofloxacin],101 (inactive)
19,O=C(O)c1cc(=O)c2ccccc2[nH]1 [Kynurenic acid],94.5 (inactive)
20,O=C1NC(=O)c2c1c1c3ccccc3[nH]c1n1cncc21 [Isogranulatimide],134 (inactive)
